{"source": "PubChem BioAssay AID1445", "about": "(SRMLSC, 2008)", "note": "Several values for one entry are separate records, joined by “and”; a condition that tells them apart may be missing. Equal values may be shown once. Screen size: about 220,000 compounds; about 910 (0.41%) were called active.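 How the source made its calls: active means primary inhibition above the hit cutoff, then over 50% inhibition at one or more dose response concentrations (cut at about 23% in these data, passing the limit was not always enough); inconclusive means conflicting primary data, or primary hits not chosen for dose response; inactive means low primary inhibition, or under 50% at every dose.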 Many of the other results were omitted from the sample, so actives are more common in it than they were. Potency and affinity values are given separately. The source holds several records for some structures; these can differ, active in one and inactive in another."}
{"biological_target": "Aminopeptidase N (Plasmodium falciparum (isolate 3D7)) (UniProt O96935)", "sequence (O96935 whole entry, looked up)": "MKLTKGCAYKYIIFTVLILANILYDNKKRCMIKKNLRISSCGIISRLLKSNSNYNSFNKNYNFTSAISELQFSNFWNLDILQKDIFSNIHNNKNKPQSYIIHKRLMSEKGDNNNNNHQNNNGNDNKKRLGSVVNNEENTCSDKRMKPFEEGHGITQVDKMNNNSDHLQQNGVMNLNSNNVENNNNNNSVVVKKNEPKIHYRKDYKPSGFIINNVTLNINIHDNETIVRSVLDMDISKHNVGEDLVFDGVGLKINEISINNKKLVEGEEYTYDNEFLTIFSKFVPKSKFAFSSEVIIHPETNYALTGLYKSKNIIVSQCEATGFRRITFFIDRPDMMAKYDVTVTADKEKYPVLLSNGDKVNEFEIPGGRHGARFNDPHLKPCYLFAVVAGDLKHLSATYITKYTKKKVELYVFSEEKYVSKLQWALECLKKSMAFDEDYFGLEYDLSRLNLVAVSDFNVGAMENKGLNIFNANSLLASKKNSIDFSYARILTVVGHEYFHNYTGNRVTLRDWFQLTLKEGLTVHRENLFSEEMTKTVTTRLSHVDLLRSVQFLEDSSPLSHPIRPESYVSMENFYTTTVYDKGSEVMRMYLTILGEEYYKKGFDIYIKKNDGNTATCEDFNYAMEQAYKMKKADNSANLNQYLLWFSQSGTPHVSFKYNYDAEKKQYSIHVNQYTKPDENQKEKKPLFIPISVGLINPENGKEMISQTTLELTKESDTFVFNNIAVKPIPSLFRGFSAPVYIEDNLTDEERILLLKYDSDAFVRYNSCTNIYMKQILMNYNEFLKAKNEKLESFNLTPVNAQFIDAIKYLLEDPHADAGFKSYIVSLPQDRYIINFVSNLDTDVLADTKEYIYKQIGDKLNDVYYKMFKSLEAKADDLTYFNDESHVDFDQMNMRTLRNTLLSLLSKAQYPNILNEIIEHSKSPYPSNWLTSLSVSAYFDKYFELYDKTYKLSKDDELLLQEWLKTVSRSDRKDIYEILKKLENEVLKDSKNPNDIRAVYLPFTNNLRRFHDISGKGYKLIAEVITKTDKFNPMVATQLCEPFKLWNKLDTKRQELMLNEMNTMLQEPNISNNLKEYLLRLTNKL", "experiment": "malaria alanyl aminopeptidase activity blockers – biochemical, fluorogenic H-Leu-NHMec substrate, 1536-well (AID 1445);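 further: plate controls were DMSO full reaction for no effect and no enzyme background for full effect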", "details": "recombinant M1AAP, H-Leu-NHMec fluorogenic kinetic assay; at 30 µM, stronger effect = higher value unless noted"}
{"smiles": "COc1cccc(C2=NN(C(=O)CCCC(=O)O)C(c3cccs3)C2)c1", "note": "(stereo unspecified)", "inhibition": "2.4% (inactive)"}
{"smiles": "CC(Sc1ccc(Cl)cc1)C(=O)Nc1ccccc1C(=O)N1CCOCC1", "note": "(stereo unspecified)", "inhibition": "-3.03% (inactive)"}
{"smiles": "COc1ccc(N/C(C)=C2/C(=O)C(=O)N(CCO)C2c2ccc([N+](=O)[O-])cc2)cc1", "note": "(stereo unspecified)", "inhibition": "23.9% (active)"}
{"smiles": "CCN1CCCC1CNC(=O)C(=O)Nc1ccccc1", "note": "(stereo unspecified)", "inhibition": "4.81% (inactive)"}
{"smiles": "N=C1/C(=C\\c2coc3ccccc3c2=O)C(=O)N=C2SC=CN12", "inhibition": "52.2% (inactive)"}
{"smiles": "CSc1nnc(-c2ccccc2N=Cc2c(C)[nH]n(-c3ccccc3)c2=O)c(=O)[nH]1", "inhibition": "11.9% (inactive)"}
{"smiles": "CCS(=O)(=O)Nc1ccc(-c2nc3cccnc3s2)cc1", "inhibition": "11.6% (inactive)"}
{"smiles": "C=CCn1c(=O)/c(=C/c2ccc(F)cc2)s/c1=C(\\C#N)c1nnc2n1CCCCC2", "inhibition": "20.7% (inactive)"}
{"smiles": "CCn1c(CCNC(=O)c2ccc(Cl)c(Cl)c2)nnc1SCCOc1ccc(OC)cc1", "inhibition": "1.21% (inactive)"}
{"smiles": "COc1cc(/C=C2\\SC(=O)N(c3ccc(Cl)cc3)C2=O)cc([N+](=O)[O-])c1O", "inhibition": "8.85% (inactive)"}
{"smiles": "COc1ccc(C(=O)CSc2cc(C)nc(SCC(=O)c3ccc(C)cc3)n2)cc1", "inhibition": "12.2% (inactive)"}
{"smiles": "CN1C(=O)/C(=C/c2ccccc2OCc2ccc(C(=O)O)cc2)NC1=S", "inhibition": "22.6% (inactive)"}
{"smiles": "CCN(CC)CCC(=O)Nc1cccc2c1C(=O)c1ccccc1C2=O", "inhibition": "7.62% (inactive)"}
{"smiles": "O=[n+]1c2c(n([O-])c3ccccc31)CCC2", "inhibition": "26.1% (active)"}
{"smiles": "Cn1c(C(=O)NC2CCCCC2)cc2c(=O)n(C)c3ccccc3c21", "inhibition": "-0.49% (inactive)"}
{"smiles": "COc1ccc(C2CC(=O)C(C=NCCN3CCN(C(=S)Nc4ccccc4)CC3)=C(O)C2)cc1OC", "note": "(stereo unspecified)", "inhibition": "12.8% (inactive)"}
{"smiles": "O=C(CC1(c2ccc(Cl)cc2)C2CC3CC(C2)CC1C3)NCCO", "note": "(stereo unspecified)", "inhibition": "3.19% (inactive)"}
{"smiles": "Cc1ccc(C)c(NC2=NS(=O)(=O)c3ccccc32)c1", "inhibition": "3.34% (inactive)"}
{"smiles": "CCCC1=NN2C(=N)/C(=C\\c3ccc(SCc4ccco4)o3)C(=O)N=C2S1", "inhibition": "20.4% (inactive)"}
{"smiles": "CCC(C)(C)NC(=O)C(c1cccnc1)N(C(=O)c1csnn1)c1ccccc1", "note": "(stereo unspecified)", "inhibition": "-0.28% (inactive)"}
{"smiles": "CC(/C=C/c1ccccc1)=N\\NC(=O)c1cc(C)nc2ccccc12", "inhibition": "7.74% (inactive)"}
{"smiles": "CC(C)(C)NC(=O)COc1ccccc1C#N", "inhibition": "-0.28% (inactive)"}
{"smiles": "O=C(NC(Cc1ccccc1)c1nc2ccccc2[nH]1)C1CC(=O)N(c2ccc3c(c2)OCCO3)C1", "note": "(stereo unspecified)", "inhibition": "26% (active)"}
{"smiles": "Cc1oc(C)c2c(=O)ccc3c(c12)OC(N)=C(C#N)C3c1ccccc1", "note": "(stereo unspecified)", "inhibition": "12.5% (inactive)"}
{"smiles": "Cc1sc2ncn(CC(=O)N3CCOCC3)c(=O)c2c1-c1ccccc1", "inhibition": "22.3% (inactive)"}
{"smiles": "Cc1cccc(C)c1OCC(=O)NCc1nnc(SCC(=O)NC2CCCCC2)n1C", "inhibition": "3.03% (inactive)"}
{"smiles": "N=c1c(C(=O)NCC2CCCO2)cc2c(=O)n3ccccc3nc2n1Cc1cccnc1", "note": "(stereo unspecified)", "inhibition": "20% (inactive)"}
{"smiles": "N=C1/C(=C/c2coc3ccccc3c2=O)C(=O)N=C2SC(c3ccco3)=NN12", "inhibition": "18.6% (inactive)"}
{"smiles": "Cc1c(O)c(CN2CCCC2)cc2c1oc(=O)c1ccccc12", "inhibition": "11.4% (inactive)"}
{"smiles": "COc1ccc(NS(=O)(=O)c2ccc(C)cc2)c([N+](=O)[O-])c1", "inhibition": "3.88% (inactive)"}
{"smiles": "Cn1c(=O)c(C(=O)COc2ccc(F)cc2Cl)c(N)n(Cc2ccccc2)c1=O", "inhibition": "6.9% (inactive)"}
{"smiles": "COCCNC(=O)c1cc2c(=O)n3cccc(C)c3nc2n(Cc2ccncc2)c1=N", "inhibition": "30.2% (inactive)"}
{"smiles": "O=C(O)Cn1cc(/C=N/NC(=O)c2cc3cc(Br)ccc3o2)c2ccccc21", "inhibition": "18.5% (inactive)"}
{"smiles": "Cc1nc2c(c(=O)c3ccccc3n2C)c(=O)n1C1CCCCCC1", "inhibition": "-1.82% (inactive)"}
{"smiles": "COC(=O)CCC(=O)NNC(=O)Cc1ccccc1", "inhibition": "1.14% (inactive)"}
{"smiles": "CCC(=O)Oc1oc(-c2ccccc2)nc1C=Nc1ccccc1OC", "inhibition": "24.3% (active)"}
{"smiles": "CC(C)C(=O)N(c1ccc2oc(=O)sc2c1)S(=O)(=O)c1cccs1", "inhibition": "6.95% (inactive)"}
{"smiles": "COc1ccc(CCNC(=O)C(C)Sc2ccccc2)cc1OC", "note": "(stereo unspecified)", "inhibition": "-0.82% (inactive)"}
{"smiles": "COc1ccc(C(=O)c2c(C)oc3ccc(O)c(CN4CCOCC4)c23)cc1", "inhibition": "1.06% (inactive)"}
{"smiles": "CC1=CC2=NC(=O)/C(=C\\c3cccn3CCOc3cc(C)cc(C)c3)C(=N)N2O1", "inhibition": "4.33% (inactive)"}
{"smiles": "CC(=O)c1ccccc1OC(=O)c1c(F)cccc1F", "inhibition": "3.59% (inactive)"}
{"smiles": "Nc1cc(-c2ccccc2)nn1Cc1ccccc1", "inhibition": "34.3% (inactive)"}
{"smiles": "Cc1cccc(C)c1NC(=O)CN1C(=O)S/C(=C\\c2cccn2-c2cccc(C(=O)O)c2)C1=O", "inhibition": "8.9% (inactive)"}
{"smiles": "CCN1CCN(Cc2oc(CO)cc(=O)c2O)CC1", "inhibition": "0.53% (inactive)"}
{"smiles": "Cc1ccc(NC(=O)CN(C)CC(=O)Nc2ccccc2Oc2ccccc2)cc1", "inhibition": "-4.16% (inactive)"}
{"smiles": "O=C(O)c1ccc(N2C(=O)c3[nH]nc(-c4ccccc4)c3C2c2ccccc2)cc1", "note": "(stereo unspecified)", "inhibition": "2.78% (inactive)"}
{"smiles": "CCCCCCCCC[n+]1cccc2c3ccccc3ccc21", "inhibition": "18.5% (inactive)"}
{"smiles": "Cc1cccn2c(=O)c3cc(C(=O)NCc4ccco4)c(=N)n(C(C)C)c3nc12", "inhibition": "18.3% (inactive)"}
{"smiles": "Cn1c(=O)n(C)c2cc(NS(=O)(=O)c3cccs3)ccc21", "inhibition": "5.68% (inactive)"}
{"smiles": "CC1(C)OC(=O)C(=Cc2ccc(-c3ccc(Cl)c(C(=O)O)c3)o2)C(=O)O1", "inhibition": "8.63% (inactive)"}
{"smiles": "COc1cc(C(=O)OCC(=O)NCc2ccco2)cc(OC)c1OC", "inhibition": "7.63% (inactive)"}
{"smiles": "CCN(CCO)c1nc(SC)nc2c1sc1nc(-c3ccco3)c3c(c12)CCC3", "inhibition": "20% (inactive)"}
{"smiles": "CCOc1cccc(C(=O)NC(=S)Nc2cccnc2)c1", "inhibition": "6.93% (inactive)"}
{"smiles": "O=C(NCc1ccccc1)C1CCCN(S(=O)(=O)c2cccnc2)C1", "note": "(stereo unspecified)", "inhibition": "20% (inactive)"}
{"smiles": "CC(C)Sc1nc2c(c(=O)n1C)SC(C)C2", "note": "(stereo unspecified)", "inhibition": "11.9% (inactive)"}
{"smiles": "O=C(CSc1nnc(Cc2cc(=O)[nH]c(=O)[nH]2)n1-c1ccc(Cl)cc1)NCC1CCCO1", "note": "(stereo unspecified)", "inhibition": "0.41% (inactive)"}
{"smiles": "Cc1oc2c(CN3CCCC3)c(O)ccc2c(=O)c1-c1ccccc1", "inhibition": "9.3% (inactive)"}
{"smiles": "O=C1c2cc(S(=O)(=O)NCCO)ccc2-c2ccc(S(=O)(=O)NCCO)cc21", "inhibition": "2.13% (inactive)"}
{"smiles": "Cc1cn(-c2ccccc2)c(C)c1/C=N\\Nc1nc(N2CCOCC2)nc(N2CCOCC2)n1", "inhibition": "4.34% (inactive)"}
{"smiles": "COc1cc(/C=C/C(=O)NCCn2c(C)cc3ccccc32)cc(OC)c1OC", "inhibition": "8.36% (inactive)"}
{"smiles": "O=C(Nc1cnc2sc3c(n2c1=O)CCCC3)c1ccc(F)cc1", "inhibition": "23.9% (active)"}
{"smiles": "Cc1ccc(S(=O)(=O)N2CCCC2C(=O)Nn2cnnc2)cc1", "note": "(stereo unspecified)", "inhibition": "-0.66% (inactive)"}
{"smiles": "COc1cc2nc(C3CCC3)n(NC(=O)c3ccco3)c(=O)c2cc1OC", "inhibition": "11.3% (inactive)"}
{"smiles": "O=C(N/N=C/c1cccc([N+](=O)[O-])c1)c1cc(-c2ccc3c4c(cccc24)CC3)n[nH]1", "inhibition": "6.89% (inactive)"}
{"smiles": "CC(=O)N1N=C(c2c(-c3ccccc3)c3cc(C)ccc3[nH]c2=O)CC1c1ccco1", "note": "(stereo unspecified)", "inhibition": "20% (inactive)"}
{"smiles": "COc1c(C)cc(C(=O)C2CCCN(C(=O)c3cccc(F)c3)C2)cc1C", "note": "(stereo unspecified)", "inhibition": "0.9% (inactive)"}
{"smiles": "O=c1[nH]c(N2CCOCC2)nc2c1CCCC2", "inhibition": "15.6% (inactive)"}
{"smiles": "CC1CCc2cccc3c2N1c1cc(C#N)c(C#N)cc1O3", "note": "(stereo unspecified)", "inhibition": "-3.31% (inactive)"}
{"smiles": "Cc1ccc(C(=O)C(OC(=O)c2cnccn2)c2ccccc2)cc1", "note": "(stereo unspecified)", "inhibition": "1.17% (inactive)"}
{"smiles": "CC(=O)N=c1sc2cc(C)ccc2n1C", "inhibition": "3.39% (inactive)"}
{"smiles": "CC(C)CCNC(=O)C(c1ccco1)N(CCCO)C(=O)Cn1nnc(-c2ccc(F)cc2)n1", "note": "(stereo unspecified)", "inhibition": "2.71% (inactive)"}
{"smiles": "CC(C)OCCCNC(=O)c1ccc2c(=O)n(Cc3ccc4c(c3)OCO4)c(=S)[nH]c2c1", "inhibition": "-0.14% (inactive)"}
{"smiles": "COc1cc2c(cc1OC)-c1cc(Nc3ccccc3)nc(=O)n1CC2", "inhibition": "11.4% (inactive)"}
{"smiles": "O=[N+]([O-])c1cc2oc3c(c2c(C=NCc2ccccc2)c1O)CCCC3", "inhibition": "-0.25% (inactive)"}
{"smiles": "O=C(NC1CCCCC1)C(c1ccncc1)N(C(=O)Cn1nnc(-c2cccs2)n1)C1CCCC1", "note": "(stereo unspecified)", "inhibition": "0.4% (inactive)"}
{"smiles": "O=Cc1c(OCc2ccccc2)ccc2ccccc12", "inhibition": "16.3% (inactive)"}
{"smiles": "COc1ccc(CCNC(=O)COC(=O)c2ccc(N3CCCC3=O)cc2)cc1", "inhibition": "-2.72% (inactive)"}
{"smiles": "O=C(CNC(=O)c1ccccc1)N/N=C/c1cn[nH]c1-c1ccccc1", "inhibition": "4.33% (inactive)"}
{"smiles": "Cc1ccccc1OCC(=O)Nc1ccc2oc(=O)ccc2c1", "inhibition": "16.6% (inactive)"}
{"smiles": "Cc1oc(C)c2c(=O)ccc3c(c12)OC(N)=C(C#N)C3c1ccc(F)cc1", "note": "(stereo unspecified)", "inhibition": "3.21% (inactive)"}
{"smiles": "CC(C)CCNC(=O)c1nnc(Cc2ccc(Cl)cc2)o1", "inhibition": "2.74% (inactive)"}
{"smiles": "CCN1CCc2c(OCC(=O)N3CCCCC3)cccc2C1=O", "inhibition": "1.05% (inactive)"}
{"smiles": "COc1cc(/C=N/N2C(=O)CSC2=S)ccc1O", "inhibition": "20.3% (inactive)"}
{"smiles": "Cn1c(Sc2ccccc2Cl)c(C=O)c2ccccc21", "inhibition": "3.59% (inactive)"}
{"smiles": "O=C(O)c1cc(-c2ccco2)nc2ccc(Br)cc12", "inhibition": "5.53% (inactive) and 27.5% (active)"}
{"smiles": "CN1CCN(Cc2oc(CO)cc(=O)c2O)CC1", "inhibition": "-1.32% (inactive)"}
{"smiles": "CCOC(=O)NNS(=O)(=O)c1cc(Br)ccc1Br", "inhibition": "-1.42% (inactive)"}
{"smiles": "COc1ccc(NC(=S)NC(=O)/C=C/c2cccs2)cc1", "inhibition": "10.7% (inactive)"}
{"smiles": "COc1ccc(N=C2NC(=O)/C(=C\\c3ccco3)S2)cc1", "inhibition": "6.07% (inactive)"}
{"smiles": "c1ccn2c(SCc3ccc4c(c3)OCO4)nnc2c1", "inhibition": "3.07% (inactive)"}
{"smiles": "COc1cccc(/C=N/n2c(-c3cccs3)n[nH]c2=S)c1", "inhibition": "4.5% (inactive)"}
{"smiles": "O=C(NCc1cccnc1)C(=O)NCC(c1ccco1)N1CCOCC1", "note": "(stereo unspecified)", "inhibition": "11.1% (inactive)"}
{"smiles": "Cc1ccc2[nH]c(=O)c(CN(Cc3ccco3)S(=O)(=O)c3c(C)ccc4nsnc34)cc2c1", "inhibition": "24.1% (active)"}
{"smiles": "CCCN1C(=O)/C(=C/c2c(NCCCOC(C)C)nc3c(C)cccn3c2=O)SC1=S", "inhibition": "-6.67% (inactive)"}
{"smiles": "O=[N+]([O-])c1ccc(Cl)c(-c2ccc(/C=N/c3c(-c4ccco4)nc4ccccn34)o2)c1", "inhibition": "6.65% (inactive)"}
{"smiles": "O=C(O)CCc1ccc(-c2ccccc2)n1NC(=O)c1sc2ccccc2c1Cl", "inhibition": "24.7% (active)"}
